Results filed as inconclusive are left out. Values without a mark were called inactive. Active and inactive are the calls of the source. Calls come from the whole dose curve; as a rule, active = well fitted activation curve with a large enough effect in the signal ratio in the repeat runs (not every such curve was filed as active); inconclusive = weak or mixed curves, or effect the other way; inactive = flat fitted curve, though single readings scatter; the % refers to the signal ratio.
% is set by controls: 0 for no effect and ±100 for the full control effect; potency is the fitted concentration of half-maximal effect.

The target in the experiment is Estrogen receptor beta (Homo sapiens) (UniProt Q92731). Put plainly: qHTS assay to identify small molecule agonists of the estrogen receptor beta (ER-beta) signaling pathway (AID 1259377). The conditions noted are these: ER-beta-UAS-bla HEK293T, beta-lactamase FRET ratio, 16 h; series mostly up to 92.4 µM; activation: at the top concentration. The source says: U.S. Tox21 Program National Center for Advancing Translational Sciences [NCATS] NIH Chemical Genomics Center [NCGC] U.S. Environmental Protection Agency [EPA] National Institutes of Environmental Health Sciences [NIEHS] National Toxicology Program [NTP] U.S. Food and Drug Administration [FDA] Tox21 Assay Overview: Estrogen receptor (ER), a nuclear hormone receptor, plays an important role in development, metabolic homeostasis and reproduction. Two subtypes of ER, ER-alpha and ER-beta, have similar expression patterns with some uniqueness in both types. Endocrine disrupting chemicals (EDCs) and their interactions with steroid hormone receptors like ER causes disruption of normal endocrine function. To identify the compounds that activate ER signaling, an ER beta-UAS-bla GripTite cell line (Life technologies, Madison, WI, USA) containing a beta-lactamase reporter gene under the control of an Upstream Activator Sequence (UAS) was used to screen Tox21 10K compound library.
Estrogen receptor beta (Homo sapiens), sequence (Q92731 whole entry, looked up): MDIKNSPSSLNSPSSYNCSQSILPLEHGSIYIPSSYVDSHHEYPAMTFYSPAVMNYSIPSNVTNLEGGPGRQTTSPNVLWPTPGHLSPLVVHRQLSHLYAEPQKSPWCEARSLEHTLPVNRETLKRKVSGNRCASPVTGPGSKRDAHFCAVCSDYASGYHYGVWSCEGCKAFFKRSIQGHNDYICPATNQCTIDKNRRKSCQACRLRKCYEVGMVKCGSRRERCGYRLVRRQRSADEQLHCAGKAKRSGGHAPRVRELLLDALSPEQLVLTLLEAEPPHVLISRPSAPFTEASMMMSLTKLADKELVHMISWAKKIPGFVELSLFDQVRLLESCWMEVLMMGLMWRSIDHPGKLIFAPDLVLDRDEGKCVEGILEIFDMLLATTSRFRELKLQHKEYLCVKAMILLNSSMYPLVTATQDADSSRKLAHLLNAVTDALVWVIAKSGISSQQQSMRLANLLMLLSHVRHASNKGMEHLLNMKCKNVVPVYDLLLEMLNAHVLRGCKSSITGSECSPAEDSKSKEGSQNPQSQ
Tox21 Assay Protocol Summary: ER-beta-UAS-bla HEK293T cells were dispensed at 2,000 cells/5 uL of assay medium containing 2% charcoal stripped FBS per well into black wall/clear-bottom 1536-well plates using a Multidrop Combi (ThermoFisher Scientific, Waltham, MA) dispenser. After the assay plates were incubated at a 37C and 5% CO2 for 6 hr, 23 nL of compounds dissolved in DMSO, positive controls or DMSO only was transferred to the assay plate by a Pintool station (Kalypsys, San Diego, CA). The plates were incubated at 37C and 5% CO2 for 16 hr. Then 1 uL of LiveBLAzerTM B/G FRET substrate was added using a BioRAPTR FRD (Flying Reagent Dispenser, Aurora Discovery, San Diego, CA). After the plates were incubated at room temperature for 2 hours, fluorescence intensity was measured by an Envision plate reader (PerkinElmer, Shelton, CT).
(In general: Quantitative high-throughput screening tests each substance at several concentrations.)
`C=CCCCCCC`: the “activation” value is 0.121%.

Turning to `CCCc1ccccc1`, the “activation” value was 4.33%. Still for that read-out and setting: then `O=C(O)COC(=O)Cc1ccccc1Nc1c(Cl)cccc1Cl`, with -5.29% [at 42.5 µM]; and `CC(CN)CCCN` (stereo not given), with 0.697%. For `CCOC(=O)C1=C(C)NC(C)=C(C(=O)OC)C1c1cccc([N+](=O)[O-])c1` (stereo not given), the “activation” value was -0.641% [at 42.5 µM]. `CC/C(=C\C(=N/O)C(N)=O)C(C)[N+](=O)[O-]` (stereo not given): the “activation” value was -1.02%. Same read-out and setting: next, `O=C(CCN1CCN2CCCC2C1)N1c2ccccc2Sc2ccc(Cl)cc21` (stereo not given): -2.5% [at 19 µM]; `CCCCOc1cc(C(=O)OCCN(CC)CC)ccc1N`: 3.6% [at 42.5 µM]. On the same count and under the same terms, then `ClC(Cl)(Cl)c1ccc(C(Cl)(Cl)Cl)cc1`, with 5.06%. Still for that read-out and setting: then `CC1(C)[C@H]2CC[C@]1(C)[C@H](O)C2`, with 1.45%. As to `C=C(C)C(=O)OC(C)C`, the “activation” value is -3.4%. As to `O=C1CCCCCO1`, the “activation” value is -0.285%. Same read-out and setting: next, `CCN1CCC[C@H]1CNC(=O)c1c(OC)ccc(Br)c1OC`: -0.125% [at 42.5 µM].

Turning to `CCCCCOC(=O)COc1cc(N2C(=O)C3=C(CCCC3)C2=O)c(F)cc1Cl`, the “activation” value is 0.007%. With `CC(=O)SCc1ccco1`, the “activation” value was -3.55%. Still for that read-out and setting: next, `COCCOCCOCCOCCOC`: -2.64%; `Cc1cccc(OCCOc2cccc(C)c2)c1`: -0.575%; `OCCC1CCCCN1` (stereo not given): 0.0369%.

In the case of `CC[C@H](C)[C@@H](C(=O)O)n1sc2ccccc2c1=O`, the “activation” value is -0.489%. With `CCOc1nc2cccc(C(=O)O)c2n1Cc1ccc(-c2ccccc2-c2nn[nH]n2)cc1`, the “activation” value was -1.99% [at 42.5 µM]. `CC1(C)CCC(C)(C)c2cc(NC(=O)c3ccc(C(=O)O)cc3)ccc21`: the “activation” value was -2.06% [at 42.5 µM]. On to `CCOC(=O)CC(C)C`, for which the “activation” value was 1.41%. The same measure, in the same setting: next, `C=CC(=O)OCC(C)OCC(C)OCC(C)OC(=O)C=C` (stereo not given): -7.56%; `CCCCCCc1ccc(N)cc1`: -3.78%. As to `O=C(c1ccc(O)cc1)c1ccc(O)cc1`, the Potency is 6.11 µM (active). In the case of `CC(=O)OC/C=C/c1ccccc1`, the “activation” value is 3.45%. The same measure, in the same setting: next, `CCCCCCCCC(CO)CCCCCC` (stereo not given): -0.0279%; `O=C(Nc1ccccc1)OCC(CN1CCCCC1)OC(=O)Nc1ccccc1` (stereo not given): -1.88% [at 42.5 µM]. On the same count and under the same terms, next, `Cc1ccccn1`: 1.27%.

Turning to `OC(CCN1CCCCC1)(c1ccccc1)C1CCCCC1` (stereo not given), the “activation” value was -1.71% [at 42.5 µM]. Same read-out and setting: next, `Cc1ccc2c(ccc3ccccc32)c1`: 2.93%. In the case of `CC(O)C1CCCCC1` (stereo not given), the “activation” value is 1.29%. Take `N[C@H]1C(O)O[C@H](CO)[C@H](O)[C@@H]1O` (stereo not given in full): the “activation” value was -2.43%. As to `CCCCCCCC/C=C\CCCCCCCC(N)=O`, the “activation” value was -1.98%.

On to `Cc1ccc(C(=O)C(C)CN2CCCCC2)cc1` (stereo not given), for which the “activation” value was -1.34% [at 42.5 µM]. `Oc1ccc(O)c2c(O)cccc12`: the “activation” value is -1.38%.

On to `Cc1ccc(C(C)c2ccc(C)c(C)c2)cc1C`, for which the “activation” value is -0.886%. On the same count and under the same terms, next, `CCN(CC)CCNC(C(=O)OCCC(C)C)c1ccccc1` (stereo not given): 1.4% [at 42.5 µM]; `Nc1cnn([C@@H]2O[C@H](CO)[C@@H](O)[C@H]2O)c(=O)n1`: -0.199%; `C#CCOC(=O)[C@@H](C)Oc1ccc(Oc2ncc(Cl)cc2F)cc1`: -1.62%.

For the origin of these results see PubChem BioAssay (Tox21).
